Test [1] concerns Nanoluciferase (engineered Oplophorus gracilirostris luciferase). Put plainly: Primary Nanoluciferase (NLuc) qHTS assay for identification of artifact compounds. (AID 1845222).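 Also: NLuc secreted into diluted conditioned medium of S16 cells; series mostly up to about 54 µM; 0% = DMSO and -100% = no enzyme.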 In a few lines:
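Using secreted nanoluciferase in S16 culture medium (0.22 um filtered, 1:55 dilution), compounds were preincubated 15 min at RT. Signal was generated with Nano-Glo reagent (1:100) over 5 min.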
A general note: Quantitative high-throughput screening tests each substance at several concentrations.

A short description of test [2]: Primary redox qHTS assay for identification of artifact compounds. (AID 1845223).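 Also: 0% = DMSO and 100% = reference compound.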 The essentials: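 Amplex Red (25 uM) and HRP (250 mU/mL) in HBSS, with compounds for 15 min, then 250 uM DTT for 30 min, room temperature, dark. Fluorescence 525/598 nm read; normalized to DMSO and 10 uM DA3003; Hill fit.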

Values without a mark were called inactive. Inconclusive results are not listed. Activity calls are given as the source filed them. Calls follow the shape of the dose curve; as a rule, active = well fitted curve in the direction sought with a large enough effect; inconclusive = small, poorly fitted or top-dose-only effect, or another doubt; inactive = no such curve, though single readings can be large; an effect the other way counts as inactive or inconclusive.

Turning to `CC(=O)NC(C(=O)OC1CCC(C)(C)C2CC=C3C(=O)OCC3(O)C12C)C(C)C` (centres undefined), the Potency entry in test [1] and in test [2] was “inactive” in each case.
Regarding `COc1ccc2c(c1O)OC[C@H]1c3ccc(O)cc3O[C@@H]21`, the Potency result in test [1] and in test [2] was “inactive” each time.
With `C[C@@H]1O[C@@H](O[C@H]2[C@H](OC(C#N)c3ccc(O)cc3)O[C@H](CO)[C@@H](O)[C@@H]2O)[C@H](O)[C@H](O)[C@H]1O` (some centres undefined), the Potency result in test [1] and in test [2] was “inactive” throughout.
As for `COc1ccccc1CC(C(=O)O)N(C)C(=O)c1ccccc1` (centres undefined), the Potency result in test [1] and in test [2] was “inactive” each time.
On to `CCC(C)C(=O)O[C@@H]1[C@@H](O)[C@@H](O[C@H]2O[C@H](CO)[C@@H](O)[C@H](O)[C@H]2O)O[C@H](CO)[C@H]1O` (some centres undefined), for which the Potency result in test [1] and in test [2] was “inactive” in each case.
On to `C=C1CC2(C(=O)O)CC1CCC2C1(C)CCCC2(C)C(=O)OC(O)C21` (centres undefined), for which the Potency result in test [1] and in test [2] was “inactive” each time.
On to `C=CCc1ccc(O[C@@H]2O[C@H](CO[C@@H]3O[C@@H](C)[C@H](O)[C@@H](O)[C@H]3O)[C@@H](O)[C@H](O)[C@H]2O)cc1`, for which the Potency result in test [1] and in test [2] was “inactive” each time.
Take `CC(=O)c1cnc2ccc(-c3cc(Cl)c(O)c(Cl)c3)nc2c1NC1CCC(CN(C)C)CC1` (centres undefined): the activity, negative = inhibition in test [1] is 0% [at 11.6 µM]. Besides, the redox activity (% of DA3003) in test [2] was 2.52% [at 11.5 µM].
Regarding `CC1CCC23COC(=O)C2=CC(O)CC3C1(C)CCC1=CC(=O)OC1O` (centres undefined), the Potency entry in test [1] and in test [2] was “inactive” throughout.
`O=C1NCc2nc3ccccc3c(=O)n2C1Cc1c[nH]c2ccccc12` (centres undefined): the Potency result in test [1] and in test [2] was “inactive” in each case.
Regarding `COc1ccc2c3c1O[C@H]1C[C@@H](O)C=C[C@@]31CCN(C)C2`, the Potency entry in test [1] and in test [2] was “inactive” in each case.
`CC(C)CC(=O)OC[C@H]1O[C@@](COC(=O)CC(C)C)(O[C@H]2O[C@H](CO)[C@@H](O)[C@H](O)[C@H]2O)[C@@H](OC(=O)CC(C)C)[C@@H]1OC(=O)CC(C)C`: the Potency result in test [1] and in test [2] was “inactive” throughout.
For the compound `CC1=C2C(=O)C=C(CO)[C@@H]2[C@H]2OC(=O)[C@H](C)[C@@H]2[C@@H](O)C1`, the Potency result in test [1] and in test [2] was “inactive” each time.
In the case of `CC(=O)OC[C@]1(O)[C@H]2[C@H](OC(=O)CC(C)C)OC=C(CO[C@@H]3O[C@H](CO)[C@@H](O)[C@H](O)[C@H]3O)[C@H]2C[C@@H]1O`, the Potency result in test [1] and in test [2] was “inactive” in each case.
For `CC(=O)NC(CCC(=O)O)C(=O)NCCc1ccc(O)cc1` (centres undefined), the Potency entry in test [1] and in test [2] was “inactive” in each case.
Consider `COc1ccc(C2=CC(=O)OC2Cc2ccc(O)cc2)c(O)c1` (centres undefined), for which the Potency result in test [1] and in test [2] was “inactive” throughout.
In the case of `CCOC(=O)N1CCC(NCCNC(=O)c2ccccc2C)CC1`, the Potency result in test [1] and in test [2] was “inactive” throughout.
Take `O=C1[C@H](O[C@@H]2O[C@H](CO)[C@@H](O)[C@H](O)[C@H]2O)Oc2ccccc2N1O`: the Potency result in test [1] and in test [2] was “inactive” in each case.
As to `CC1C(=O)CC2C3C(O)CC(C(=O)O)C12CC3(C)C` (centres undefined), the Potency result in test [1] and in test [2] was “inactive” in each case.
For the compound `COc1ccc2c(c1)OC[C@]1(O)c3cc4c(cc3O[C@H]21)OCO4`, the Potency entry in test [1] and in test [2] was “inactive” each time.
Consider `CNC(=O)Nc1ccc(OC)c(NC(=O)NC(=O)c2cc(F)c(F)cc2Cl)c1`, for which the Potency result in test [1] and in test [2] was “inactive” each time.
In the case of `C=CC1(C)CC(OC(=O)C(=C)C(O)COC(C)=O)C(C(=C)C(=O)OC)C(O)C1C(=C)CO` (centres undefined), the Potency entry in test [1] and in test [2] was “inactive” throughout.
For `COc1ccc(/C=C/C(=O)O[C@@H]2[C@@H](O)[C@H](C)O[C@@H](OC3C4C=COC(O[C@@H]5O[C@H](CO)[C@@H](O)[C@H](O)[C@H]5O)C4C4(CO)OC34)[C@@H]2O)cc1OC` (some centres undefined), the Potency entry in test [1] and in test [2] was “inactive” in each case.
For the compound `CC(=O)O[C@H]1[C@H](Oc2ccccc2COC(=O)C2(O)C=CCCC2=O)O[C@H](CO)[C@@H](O)[C@@H]1O` (some centres undefined), the Potency result in test [1] and in test [2] was “inactive” throughout.
Consider `COc1cc2c(cc1O)C1(Cc3ccc4c(c3C1=O)OCO4)N(C)CC2` (centres undefined), for which the Potency result in test [1] and in test [2] was “inactive” in each case.
As for `COc1c(OC2OC(CO)C(O)C(O)C2O)ccc(O)c1C(=O)OCc1ccccc1O[C@@H]1O[C@H](CO)[C@@H](O)[C@H](O)[C@H]1O` (some centres undefined), the Potency result in test [1] and in test [2] was “inactive” each time.
On to `CC(CCC1C(C(=O)O)=CC(=O)CC1(C)C)O[C@@H]1O[C@H](CO)[C@@H](O)[C@H](O)[C@H]1O` (some centres undefined), for which the Potency entry in test [1] and in test [2] was “inactive” throughout.
With `C/C(=C/CO)CC[C@@H]1[C@@]2(C)CCC[C@](C)(C(=O)O)C2CC[C@@]1(C)O` (some centres undefined), the Potency result in test [1] and in test [2] was “inactive” in each case.
As for `CC1CCC2(C(=O)OC3OC(CO)C(O)C(O)C3O)CCC3(C(=O)O)C(=CCC4C5(C)CCC(OC6OC(C)C(O)C(O)C6O)C(C)(C)C5CCC43C)C2C1C` (centres undefined), the Potency result in test [1] and in test [2] was “inactive” each time.
`COC(=O)C1=CO[C@@H](O[C@@H]2O[C@H](CO)[C@@H](O)[C@H](O)[C@H]2O)[C@@H]2[C@@H](C(=O)OC)[C@@H](O)C(O)[C@H]12` (some centres undefined): the Potency entry in test [1] and in test [2] was “inactive” in each case.
For the compound `NS(=O)(=O)NCCNc1nonc1C(=Nc1ccc(F)c(Br)c1)NO`, the Potency result in test [1] and in test [2] was “inactive” each time.
Take `CN(NC(=O)CC(=O)NN(C)C(=S)c1ccccc1)C(=S)c1ccccc1`: the Potency result in test [1] and in test [2] was “inactive” in each case.

Values taken from PubChem BioAssay (NCATS).
